From PubChem BioAssay (NCATS)
Results filed as inconclusive are left out. The source made the active and inactive calls. Unless noted, the call rests on the fitted dose curve; in most records, active means well fitted curve in the direction sought with a large enough effect; inconclusive means small, poorly fitted or top-dose-only effect, or another doubt; inactive means no such curve, though single readings can be large; an effect the other way counts as inactive or inconclusive.

Key:
[1] = biological target: Vitamin D3 receptor (Homo sapiens) (UniProt P11473); assay: qHTS assay for small molecule antagonists of vitamin D receptor signaling (AID 588541; calls by dose curve;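 further: receptor activated by calcitriol during compound treatment; series mostly up to about 77 µM; on the % scale 0 is the no-effect control and ±100 the full control effect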)
Sequence of Vitamin D3 receptor (Homo sapiens) (P11473 whole entry, looked up): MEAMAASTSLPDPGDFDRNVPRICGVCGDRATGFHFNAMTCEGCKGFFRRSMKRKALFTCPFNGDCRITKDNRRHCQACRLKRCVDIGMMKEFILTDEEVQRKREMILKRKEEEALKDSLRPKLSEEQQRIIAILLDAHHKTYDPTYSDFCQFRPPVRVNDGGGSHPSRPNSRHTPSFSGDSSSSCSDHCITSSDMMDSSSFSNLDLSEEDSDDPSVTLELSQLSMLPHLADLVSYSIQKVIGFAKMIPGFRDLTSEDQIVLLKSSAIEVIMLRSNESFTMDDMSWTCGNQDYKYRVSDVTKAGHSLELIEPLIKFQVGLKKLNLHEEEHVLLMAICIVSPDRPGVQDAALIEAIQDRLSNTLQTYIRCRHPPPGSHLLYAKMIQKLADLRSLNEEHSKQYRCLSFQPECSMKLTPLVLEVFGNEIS
Summary of the method: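 Antagonist-mode beta-lactamase reporter assay: HEK293T VDR-UAS-bla cells were exposed to titrated compound alongside 1-alpha,25-dihydroxyvitamin D3 at 3 nM final for 16 h. Values were normalized to the 50 nM agonist control and DMSO basal, with IC50 and efficacy from Hill equation fits.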

[2] = biological target: Vitamin D3 receptor (Homo sapiens) (UniProt P11473); assay: qHTS assay for small molecule agonists of vitamin D receptor signaling (AID 588543; calls by dose curve;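 further: 0% = DMSO basal and 100% = reference agonist control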)
Summary of the method: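 qHTS in agonist mode: compound titrations stimulate a VDR-driven β-lactamase reporter in HEK293T cells over 16 h at 37 °C. Response normalized to 50 nM 1α,25-dihydroxyvitamin D3 = 100%, DMSO = 0%; Hill fitting gives EC50 and maximal response.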

[3] = biological target: Thyroid hormone receptor beta (Homo sapiens) (UniProt P10828); assay: qHTS assay for small molecule agonists of thyroid hormone receptor beta signaling (AID 588545; calls by dose curve;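 further: 0% = DMSO only and 100% = 10 nM T3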)
Sequence of Thyroid hormone receptor beta (Homo sapiens) (P10828 whole entry, looked up): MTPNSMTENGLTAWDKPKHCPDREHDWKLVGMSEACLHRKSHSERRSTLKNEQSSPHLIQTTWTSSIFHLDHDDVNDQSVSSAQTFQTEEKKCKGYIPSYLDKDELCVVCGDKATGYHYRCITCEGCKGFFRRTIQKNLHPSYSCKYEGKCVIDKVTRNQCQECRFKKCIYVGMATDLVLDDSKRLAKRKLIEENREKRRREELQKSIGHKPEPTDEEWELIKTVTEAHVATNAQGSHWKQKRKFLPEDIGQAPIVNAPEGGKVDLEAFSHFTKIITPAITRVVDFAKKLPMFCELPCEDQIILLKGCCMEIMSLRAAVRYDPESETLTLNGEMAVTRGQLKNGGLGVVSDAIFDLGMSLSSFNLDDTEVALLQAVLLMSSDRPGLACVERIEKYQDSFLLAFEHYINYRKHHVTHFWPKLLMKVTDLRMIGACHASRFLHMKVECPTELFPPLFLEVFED
Summary of the method: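 Stimulation of a TR-driven beta-lactamase reporter was quantified in GripTite HEK 293 cells. Compound series ran for 18 hrs; curves were normalized to T3 and DMSO controls and fitted to yield EC50.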

[4] = qHTS assay for small molecule antagonists of retinoid X receptor alpha signaling (AID 588546; active means well fitted inhibition curve with a large enough effect in the signal ratio, with a control signal flat, not every such curve was filed as active; the % refers to the signal ratio;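 further: cells stimulated with 9-cis-retinoic acid as agonist; on the % scale 0 is the no-effect control and ±100 the full control effect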); settings: HEK293T RXRa-UAS-bla, beta-lactamase ratio, antagonist mode; measured here: W530 green channel, cytotoxicity proxy
Summary of the method: (§1)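 Beta-lactamase reporter inhibition, read as CCF4 fluorescence ratio (ex 405, em 460/530 nm) after 2 h at RT. HEK293T UAS-bla cells, 2500/well, were stimulated with 9-cis-RA at 500 or 100 nM final alongside test compound for 18 h at 37 C.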

[5] = biological target: Retinoic acid receptor RXR-alpha (Homo sapiens) (UniProt P19793); assay: as above; settings: HEK293T RXRa-UAS-bla, beta-lactamase ratio, antagonist mode
Sequence of Retinoic acid receptor RXR-alpha (Homo sapiens) (P19793 whole entry, looked up): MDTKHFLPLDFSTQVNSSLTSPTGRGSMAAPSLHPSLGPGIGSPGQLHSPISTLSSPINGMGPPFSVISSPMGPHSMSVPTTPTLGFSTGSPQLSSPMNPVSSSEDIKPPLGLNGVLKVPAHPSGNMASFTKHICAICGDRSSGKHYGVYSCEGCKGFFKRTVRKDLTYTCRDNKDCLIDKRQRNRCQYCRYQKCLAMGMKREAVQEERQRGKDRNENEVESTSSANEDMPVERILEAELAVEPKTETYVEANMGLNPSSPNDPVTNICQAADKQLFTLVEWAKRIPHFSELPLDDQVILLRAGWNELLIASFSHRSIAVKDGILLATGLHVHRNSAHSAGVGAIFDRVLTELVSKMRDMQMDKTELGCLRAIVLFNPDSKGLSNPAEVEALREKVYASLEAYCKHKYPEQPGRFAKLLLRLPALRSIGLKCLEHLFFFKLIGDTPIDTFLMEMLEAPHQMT
Summary of the method: as §1

[6] = biological target: Peroxisome proliferator-activated receptor alpha (Homo sapiens) (UniProt Q07869); assay: qHTS assay for small molecule agonists of the peroxisome proliferator-activated receptor alpha (PPARalpha) signaling pathway (AID 651778); settings: PathHunter PPARalpha complementation, chemiluminescence, 6 h; max response: stronger effect = higher value; further: % of control where 0% means no effect
Sequence of Peroxisome proliferator-activated receptor alpha (Homo sapiens) (Q07869 whole entry, looked up): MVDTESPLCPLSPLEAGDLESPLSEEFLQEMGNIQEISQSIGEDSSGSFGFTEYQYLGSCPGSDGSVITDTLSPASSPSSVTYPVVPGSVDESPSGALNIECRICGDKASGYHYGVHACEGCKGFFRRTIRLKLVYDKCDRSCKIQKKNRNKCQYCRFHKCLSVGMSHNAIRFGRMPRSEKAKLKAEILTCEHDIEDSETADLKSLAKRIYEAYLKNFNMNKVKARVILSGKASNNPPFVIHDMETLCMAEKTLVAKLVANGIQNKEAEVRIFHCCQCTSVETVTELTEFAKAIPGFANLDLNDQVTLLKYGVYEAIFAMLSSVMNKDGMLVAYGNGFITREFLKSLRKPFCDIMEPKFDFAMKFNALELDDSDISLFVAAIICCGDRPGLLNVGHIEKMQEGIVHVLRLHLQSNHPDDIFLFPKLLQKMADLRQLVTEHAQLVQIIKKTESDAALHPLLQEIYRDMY
Summary of the method: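 Chemiluminescence from complemented enzyme reported PPARalpha activation in cells after 6 hr of compound treatment at 37 C. The detection reagent was incubated for 60 min at room temperature, and compounds were scored as agonists.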

[7] = qHTS assay for small molecule agonists of the antioxidant response element (ARE) signaling pathway measured by Nrf2-dependant transcriptional activity - cell viability counter screen (AID 720653; active means well fitted curve in the direction sought with a large enough effect in the repeat runs; an effect the other way counts as inactive or inconclusive; further: on the % scale 0 is the no-effect control and ±100 the full control effect); settings: ARE-bla HepG2 viability, CellTiter-Glo ATP luminescence, 16 h; max response: stronger effect = lower value
Summary of the method: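 Cytotoxicity counter screen: intracellular ATP quantified by CellTiter-Glo luminescence in the same ARE-bla HepG2 plates, after 16 h compound exposure and a 2 h beta-lactamase substrate step.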

[8] = qHTS assay for cell viability of HEK293 cells (AID 743288); settings: ATP luminescence (CellTiter-Glo), 18 h; max response: stronger effect = lower value; further: on the % scale 0 is the no-effect control and ±100 the full control effect; nearly all actives have a fitted effect of over 50% in size
Summary of the method: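 Quantitative high-throughput screen: compounds were pinned onto parental HEK293 cells (2,000 per well) after a minimum 5 h settling at 37 C, incubated 18 h at 37 C, and intracellular ATP measured by luciferase luminescence.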

[9] = qHTS assay for cell viability of the p53RE-bla HCT-116 cell line (AID 743292); further: on the % scale 0 is the no-effect control and ±100 the full control effect; nearly all actives have a fitted effect of over 55% in size
Summary of the method: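 Readout: CellTiter-Glo luminescence after 30 min RT. Treatment: compounds in DMSO, 16 h, 37 C. Cells: CellSensor p53RE-bla HCT-116, 4,000/well, preincubated 5 h.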

[10] = qHTS assay for small molecule activators of the human pregnane X receptor (PXR) signaling pathway (AID 720659; call rule not given here; further: 0% is about no effect)
[11] = biological target: Glucocorticoid receptor (Homo sapiens) (UniProt P04150); assay: qHTS assay for small molecule agonists of glucocorticoid receptor signaling (AID 588532; active means well fitted curve in the direction sought with a large enough effect in the signal ratio, with a control signal flat; the % refers to the signal ratio;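 further: 100% = dexamethasone at 0.1 µM and 0% = DMSO only wells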); settings: HeLa MMTV-bla, beta-lactamase ratio, agonist, 18 h; stronger effect = higher value; percent of dexamethasone control, DMSO zero
Sequence of Glucocorticoid receptor (Homo sapiens) (P04150 whole entry, looked up): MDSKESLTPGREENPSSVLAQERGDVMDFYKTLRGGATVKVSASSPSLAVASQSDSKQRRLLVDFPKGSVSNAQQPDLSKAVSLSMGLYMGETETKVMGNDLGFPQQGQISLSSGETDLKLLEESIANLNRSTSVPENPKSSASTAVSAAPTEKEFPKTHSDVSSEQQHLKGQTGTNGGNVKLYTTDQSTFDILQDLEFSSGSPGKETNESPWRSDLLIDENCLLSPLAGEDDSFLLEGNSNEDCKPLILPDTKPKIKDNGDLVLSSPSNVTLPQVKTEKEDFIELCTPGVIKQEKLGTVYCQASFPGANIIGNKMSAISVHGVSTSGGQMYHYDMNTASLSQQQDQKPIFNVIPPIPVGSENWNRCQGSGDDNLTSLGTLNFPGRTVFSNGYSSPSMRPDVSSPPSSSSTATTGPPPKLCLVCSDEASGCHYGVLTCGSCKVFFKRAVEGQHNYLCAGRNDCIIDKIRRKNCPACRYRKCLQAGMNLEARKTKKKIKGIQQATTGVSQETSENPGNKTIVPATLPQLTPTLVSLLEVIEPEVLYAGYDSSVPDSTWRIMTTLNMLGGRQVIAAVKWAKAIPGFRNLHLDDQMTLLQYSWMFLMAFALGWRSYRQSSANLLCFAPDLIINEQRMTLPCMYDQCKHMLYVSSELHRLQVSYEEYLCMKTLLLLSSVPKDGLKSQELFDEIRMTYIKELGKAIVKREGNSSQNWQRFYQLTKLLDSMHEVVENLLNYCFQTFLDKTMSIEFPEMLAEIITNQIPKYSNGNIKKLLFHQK
Summary of the method: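 Agonist-mode qHTS: GRE-driven beta-lactamase in HeLa cells exposed 18 h to titrated compounds (up to 92 uM), then CCF4 ratio read after 2 h at RT; Hill-fitted EC50, efficacy relative to 0.1 uM dexamethasone.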

[12] = biological target: Glucocorticoid receptor (Homo sapiens) (UniProt P04150); assay: qHTS assay for small molecule antagonists of glucocorticoid receptor signaling (AID 588533; active means well fitted inhibition curve with a large enough effect in the signal ratio, with a control signal flat, not every such curve was filed as active; the % refers to the signal ratio;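 further: cells stimulated with 2 nM dexamethasone as agonist; on the % scale 0 is the no-effect control and ±100 the full control effect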)
Summary of the method: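 Antagonist-mode qHTS: compound titrations added to GRE-bla HeLa cells, then dexamethasone 2 nM final; 18 h, 37 C. CCF4 FRET fluorescence normalized to dexamethasone and DMSO; IC50 from Hill fit.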

[13] = qHTS assay for small molecule agonists of the antioxidant response element (ARE) signaling pathway (AID 651741; active means well fitted activation curve with a large enough effect in the signal ratio; the % refers to the signal ratio; further: potency means the concentration at half of the fitted maximal effect; on activation: % of control where 0% means no effect)
Summary of the method: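 Beta-lactamase reporter under ARE control in HepG2 cells, 2,000 per well, was induced by 16 h compound treatment at 37 C. Read-out was fluorescence from LiveBLAzer B/G FRET substrate after 2 h at room temperature.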

[14] = qHTS assay for small molecule activators of the p53 signaling pathway (AID 651743; active means well fitted activation curve with a large enough effect in the signal ratio, not every such curve was filed as active; the % refers to the signal ratio; further: series mostly up to about 92 µM; % of control where 0% means no effect); settings: HCT-116 p53RE-bla, beta-lactamase FRET ratio, 16 h; activation: stronger effect = higher value
Summary of the method: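 After 16 hours compound treatment at 37 C, HCT-116 cells stably expressing p53RE-driven beta-lactamase were loaded with LiveBLAzer B/G FRET substrate for 2 hours at room temperature. Fluorescence intensity served as the p53 activation read-out.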

[15] = qHTS assay for small molecule agonists of the antioxidant response element (ARE) signaling pathway measured by Nrf2-dependant transcriptional activity (AID 720636; active means well fitted curve in the direction sought with a large enough effect in the repeat runs; an effect the other way counts as inactive or inconclusive; further: potency means the concentration at half of the fitted maximal effect;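 on activation: HepG2 cells with an ARE-driven luciferase reporter; % of control where 0% means no effect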)
Summary of the method: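 Reporter gene assay, HepG2 ARE-luc: 16 hr compound, 37 C, 5% CO2; read-out luciferase luminescence.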

[16] = biological target: Nuclear receptor subfamily 1 group I member 2 (Rattus norvegicus) (UniProt Q9R1A7); assay: qHTS assay for small molecule activators of the rat pregnane X receptor (rPXR) signaling pathway (AID 651751; call rule not given here; further: 0% is about no effect); settings: rPXR reporter cells, luciferase (One-Glo), 24 h
Sequence of Nuclear receptor subfamily 1 group I member 2 (Rattus norvegicus) (Q9R1A7 whole entry, looked up): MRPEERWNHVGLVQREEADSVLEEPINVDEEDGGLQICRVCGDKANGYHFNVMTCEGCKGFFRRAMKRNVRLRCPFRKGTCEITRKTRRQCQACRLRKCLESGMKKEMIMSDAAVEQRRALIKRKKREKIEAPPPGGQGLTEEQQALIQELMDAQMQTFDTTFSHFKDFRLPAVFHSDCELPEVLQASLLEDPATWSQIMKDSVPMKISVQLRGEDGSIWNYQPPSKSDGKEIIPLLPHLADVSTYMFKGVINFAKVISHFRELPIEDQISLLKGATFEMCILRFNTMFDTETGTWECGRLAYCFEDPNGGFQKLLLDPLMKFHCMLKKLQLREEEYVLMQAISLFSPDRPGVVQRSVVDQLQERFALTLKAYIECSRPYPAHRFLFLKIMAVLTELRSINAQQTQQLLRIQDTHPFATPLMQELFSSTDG

[17] = qHTS assay for small molecule agonists of retinoid X receptor alpha signaling (AID 588544; calls by dose curve;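 on activation: 0% = DMSO basal wells and 100% = reference agonist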); settings: HEK293T RXRa-UAS-bla, beta-lactamase reporter, 18 h; 530 nm emission
[18] = biological target: Retinoic acid receptor RXR-alpha (Homo sapiens) (UniProt P19793); assay: as above
[19] = qHTS assay for environmental chemicals that activate the Aryl hydrocarbon Receptor (AhR) signaling pathway (AID 651777); settings: 1A2-DRE human hepatoma cells, luciferase, 24 h; activation: stronger effect = higher value; further: % of control where 0% means no effect; nearly all actives have a fitted effect of over 15% in size
Summary of the method: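 Stable CYP1A2 promoter/DRE-luciferase human hepatoma line treated 24 hr; One-Glo luminescence, 30 min RT.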

[20] = qHTS assay for small molecule antagonists of peroxisome proliferator-activated receptor delta signaling (AID 588535); settings: HEK293T PPARd-UAS-bla, beta-lactamase FRET ratio, 18 h; 460 nm channel;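 further: cells co-treated with a PPAR-delta agonist as stimulator during compound exposure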
Summary of the method: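 Titrations were run on PPAR-delta-UAS-bla HEK293T cells in charcoal/dextran-stripped serum, incubated 18 h at 37 C. CCF4 fluorescence (460/530 nm) after 2 h RT; Hill equation yields IC50 and maximal response.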

O=C(O)C1(C(=O)Nc2ccc(Cl)cc2Cl)CC1
8.82%: max response [4]
inactive: Potency [1] | outcome [2] | Potency [3] | max response [5] 9.68% | max response [6] 0.116% | max response [7] -1.63% | max response [8] -9.45% | Potency [9] | outcome [10]

Nc1cc(Cl)c(O)c(Cl)c1
active: Potency [13] 12.2 µM | Potency [15] 68.6 µM
inactive: activation [11] 16.9% | Potency [12] | outcome [2] | Potency [3] | activation [14] -2.82% | max response [6] -5.8% | max response [7] -17.9% | Potency [9] | max response [16] 0.356% | outcome [10]

O=C1CCC(C2CCCCC2)CC1
-11.9%: max response [4]
inactive: Potency [12] | Potency [1] | outcome [2] | Potency [18] | Potency [3] | max response [5] -6.4% | activation [19] -0.377% | max response [6] -1.16% | Potency [15] | max response [7] -5.5% | max response [8] -5.89% | Potency [9] | max response [16] -0.198% | outcome [10]
-15.9%: max response [17]

CCCCCCCCCCCCCCCO
-44.9%: max response [20]
-3.46%: max response [4]
inactive: outcome [2] | Potency [18] | Potency [3] | max response [5] -24% | Potency [13] | activation [14] -0.317% | activation [19] 2.17% | max response [6] 0.401% | Potency [15] | max response [7] -7.38% | Potency [9] | max response [16] 3.48% | outcome [10]
-7.63%: max response [17]

COCCOCCOCCOC
-14.6%: max response [17]
inactive: activation [11] -5.4% | Potency [12] | Potency [1] | Potency [18] | Potency [3] | max response [5] 2.59% | activation [14] 0.451% | max response [6] -0.298% | max response [7] 1.56% | max response [8] -11.9% | Potency [9] | max response [16] -0.732% | outcome [10]
0.474%: max response [4]

C=C(C)C(=O)OCC(CC)(COC(=O)C(=C)C)COC(=O)C(=C)C
-12.4%: max response [17]
-6.08%: max response [4]
9.24%: max response [20]
inactive: activation [11] 3.82% | Potency [18] | Potency [3] | max response [5] 13.1% | Potency [13] | activation [14] -3.72% | max response [6] -3.37% | max response [7] -12% | max response [8] -15.9% | Potency [9] | max response [16] -1.04% | outcome [10]

CCCCC(CC)COC(=O)/C=C\C(=O)OCC(CC)CCCC (stereo unspecified)
inactive: activation [11] -2.45% | Potency [12] | Potency [1] | outcome [2] | Potency [18] | max response [5] 1.08% | activation [19] 0.172% | max response [6] -0.882% | Potency [15] | max response [7] -2.59% | Potency [9] | max response [16] -1.19% | outcome [10]
active: Potency [13] 30.6 µM
14.1%: max response [20]
-16.2%: max response [4]
1.27%: max response [17]
